Data: the supplement of paper PMC10849652
About 8,800 targets were measured; listed, in parts, are those with a hit and a random draw of the rest. About 0.5% of all pairs of compound and target were hits.

How the values were obtained:
Experiment in all cases: log2 fold change, soluble protein after heating vs DMSO (PISA); higher = thermal stabilisation; K562 lysate, 10 uM; active = over 0.2 and 3.5 SD of the protein, either way, in both replicates (recomputed)
alvocidib = compound: CN1CC[C@H](c2c(O)cc(O)c3c(=O)cc(-c4ccccc4Cl)oc23)[C@H](O)C1 [alvocidib]
Summary of the method: (§1)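 Thermal stability, expressed as log-two fold change relative to solvent controls, is given from duplicates. Crude K562 extract in PBS pH 7.4 with 1 mM MgCl2, at 1 mg/mL protein, was treated with 10 μM compound for 30 min and heated in aliquots for 3 min across 48°C-58°C. After pooling, adjustment to 0.5% NP-40 at 4°C and centrifugation at 21,000xg for 90 min, supernatant protein was measured by TMTpro 16plex LC-MS/MS with channel sums equalised.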

Tubastatin A = compound: CN1CCc2c(c3ccccc3n2Cc2ccc(C(=O)NO)cc2)C1 [Tubastatin A]
Summary of the method: as §1

[1] = compound: CNC(=O)C1=CC=CC=C1NC2=NC(=NC=C2Cl)NC3=C(C=C(C=C3)N4CCOCC4)OC
Summary of the method: as §1

defactinib = compound: CNC(=O)c1ccc(Nc2ncc(C(F)(F)F)c(NCc3nccnc3N(C)S(C)(=O)=O)n2)cc1 [defactinib]
Summary of the method: as §1

[2] = compound: CNc1nc(-c2ccc3c(N)n[nH]c3c2)cc(N2C[C@@H](C(=O)NC3CCCCC3)CC[C@H]2C)n1
Summary of the method: as §1

encorafenib = compound: COC(=O)N[C@@H](C)CNc1nccc(-c2cn(C(C)C)nc2-c2cc(Cl)cc(NS(C)(=O)=O)c2F)n1 [encorafenib]
Summary of the method: as §1

[3] = compound: COC(=O)[C@H](CCSC)NC(=O)C1=C(C=C(C=C1)NC[C@H](CS)N)C2=CC=CC=C2
Summary of the method: as §1

alisertib = compound: COc1cc(Nc2ncc3c(n2)-c2ccc(Cl)cc2C(c2c(F)cccc2OC)=NC3)ccc1C(=O)O [alisertib]
Summary of the method: as §1

[4] = compound: COc1cc2nc(-c3cc(F)ccc3O)nc(N[C@@H]3CNC[C@H]3C(C)(C)O)c2cc1OC
Summary of the method: as §1

gefitinib = compound: COc1cc2ncnc(Nc3ccc(F)c(Cl)c3)c2cc1OCCCN1CCOCC1 [gefitinib]
Summary of the method: as §1

lapatinib = compound: CS(=O)(=O)CCNCc1ccc(-c2ccc3ncnc(Nc4ccc(OCc5cccc(F)c5)c(Cl)c4)c3c2)o1 [lapatinib]
Summary of the method: as §1

pictilisib = compound: CS(=O)(=O)N1CCN(Cc2cc3nc(-c4cccc5[nH]ncc45)nc(N4CCOCC4)c3s2)CC1 [pictilisib]
Summary of the method: as §1

crizotinib = compound: C[C@@H](Oc1cc(-c2cnn(C3CCNCC3)c2)cnc1N)c1c(Cl)ccc(F)c1Cl [crizotinib]
Summary of the method: as §1

[5] = compound: C[C@H](C1=CC=C(C=C1)C(=O)NC2=C3C=CNC3=NC=C2)N
Summary of the method: as §1

duvelisib = compound: C[C@H](Nc1ncnc2nc[nH]c12)c1cc2cccc(Cl)c2c(=O)n1-c1ccccc1 [duvelisib]
Summary of the method: as §1

gandotinib = compound: Cc1cc(Nc2cc(CN3CCOCC3)c3nc(C)c(Cc4ccc(Cl)cc4F)n3n2)n[nH]1 [gandotinib]
Summary of the method: as §1

tozasertib = compound: Cc1cc(Nc2cc(N3CCN(C)CC3)nc(Sc3ccc(NC(=O)C4CC4)cc3)n2)n[nH]1 [tozasertib]
Summary of the method: as §1

doramapimod = compound: Cc1ccc(-n2nc(C(C)(C)C)cc2NC(=O)Nc2ccc(OCCN3CCOCC3)c3ccccc23)cc1 [doramapimod]
Summary of the method: as §1

bafetinib = compound: Cc1ccc(NC(=O)c2ccc(CN3CC[C@H](N(C)C)C3)c(C(F)(F)F)c2)cc1Nc1nccc(-c2cncnc2)n1 [bafetinib]
Summary of the method: as §1

[6] = compound: Cc1cccc(CC(=O)N2CCc3c2ccc(-c2cn(C)c4ncnc(N)c24)c3F)n1
Summary of the method: as §1

Measured: log2 fold change

GDPD1 (UniProt Q8N9F7)
active: [3] -0.272
inactive: alvocidib 0 | Tubastatin A -0.023 | [1] 0.006 | defactinib -0.03 | [2] 0.046 | encorafenib 0.059 | alisertib -0.018 | [4] -0.027 | gefitinib -0.035 | lapatinib 0.03 | pictilisib -0.042 | crizotinib -0.157 | [5] 0.001 | duvelisib 0.049 | gandotinib 0.164 | tozasertib -0.029 | doramapimod 0.027 | bafetinib 0.022 | [6] 0.007

EFCAB14 (UniProt O75071)
UniProt O75071, sequence (O75071 whole entry, looked up): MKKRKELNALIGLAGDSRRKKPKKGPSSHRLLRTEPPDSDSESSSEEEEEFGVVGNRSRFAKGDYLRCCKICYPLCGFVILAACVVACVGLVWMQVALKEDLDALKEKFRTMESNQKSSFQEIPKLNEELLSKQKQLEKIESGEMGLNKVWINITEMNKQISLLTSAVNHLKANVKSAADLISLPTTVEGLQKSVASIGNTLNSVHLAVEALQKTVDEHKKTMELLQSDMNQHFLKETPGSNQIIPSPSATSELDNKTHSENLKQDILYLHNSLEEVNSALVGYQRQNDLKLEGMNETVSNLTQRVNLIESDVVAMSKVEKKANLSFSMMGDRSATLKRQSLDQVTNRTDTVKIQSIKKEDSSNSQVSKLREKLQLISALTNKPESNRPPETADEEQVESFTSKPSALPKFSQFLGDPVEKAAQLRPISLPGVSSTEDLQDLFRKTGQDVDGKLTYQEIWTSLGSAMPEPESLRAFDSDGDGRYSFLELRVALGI
inactive: alvocidib -0.056 | Tubastatin A 0.077 | [1] 0.01 | defactinib -0.007 | [2] -0.058 | encorafenib 0.038 | [3] -0.086 | alisertib 0.063 | [4] 0.012 | gefitinib -0.131 | lapatinib -0.051 | pictilisib -0.058 | crizotinib 0.006 | [5] 0.037 | duvelisib 0.022 | gandotinib 0.064 | tozasertib 0.086 | doramapimod 0.011 | bafetinib -0.002 | [6] -0.084

EPB41 (UniProt P11171)
UniProt P11171, sequence (P11171 whole entry, looked up): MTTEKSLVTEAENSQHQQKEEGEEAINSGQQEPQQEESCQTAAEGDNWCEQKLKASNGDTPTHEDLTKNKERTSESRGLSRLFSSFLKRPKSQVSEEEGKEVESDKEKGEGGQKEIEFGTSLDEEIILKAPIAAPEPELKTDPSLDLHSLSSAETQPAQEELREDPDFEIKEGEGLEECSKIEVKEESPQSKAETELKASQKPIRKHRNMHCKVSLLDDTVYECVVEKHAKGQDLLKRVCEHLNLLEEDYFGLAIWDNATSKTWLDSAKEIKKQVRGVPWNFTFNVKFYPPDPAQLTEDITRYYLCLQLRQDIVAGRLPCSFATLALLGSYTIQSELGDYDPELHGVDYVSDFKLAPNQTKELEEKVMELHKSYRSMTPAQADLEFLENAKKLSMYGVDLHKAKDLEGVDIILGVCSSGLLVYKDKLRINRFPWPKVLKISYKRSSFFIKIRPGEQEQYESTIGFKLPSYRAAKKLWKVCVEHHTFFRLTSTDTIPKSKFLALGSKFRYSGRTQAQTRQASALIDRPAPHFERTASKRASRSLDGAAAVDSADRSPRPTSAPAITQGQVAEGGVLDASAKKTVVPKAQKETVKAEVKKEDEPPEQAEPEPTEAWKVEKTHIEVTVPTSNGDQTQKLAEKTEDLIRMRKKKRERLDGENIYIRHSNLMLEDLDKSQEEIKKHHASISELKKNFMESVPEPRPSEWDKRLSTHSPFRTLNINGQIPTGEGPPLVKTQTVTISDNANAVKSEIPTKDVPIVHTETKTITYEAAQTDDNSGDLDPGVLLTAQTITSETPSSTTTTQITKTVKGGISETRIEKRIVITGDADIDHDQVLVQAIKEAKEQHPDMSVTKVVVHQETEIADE
inactive: alvocidib 0.044 | Tubastatin A -0.02 | [1] 0.011 | defactinib 0.015 | [2] -0.067 | encorafenib 0.01 | [3] -0.001 | alisertib 0.02 | [4] -0.036 | gefitinib 0.007 | lapatinib -0.009 | pictilisib -0.015 | crizotinib -0.007 | [5] 0.04 | duvelisib -0.016 | gandotinib -0.105 | tozasertib 0.035 | doramapimod 0.01 | bafetinib -0.013 | [6] -0.088

FDX2 (UniProt Q6P4F2)
UniProt Q6P4F2, sequence (Q6P4F2 whole entry, looked up): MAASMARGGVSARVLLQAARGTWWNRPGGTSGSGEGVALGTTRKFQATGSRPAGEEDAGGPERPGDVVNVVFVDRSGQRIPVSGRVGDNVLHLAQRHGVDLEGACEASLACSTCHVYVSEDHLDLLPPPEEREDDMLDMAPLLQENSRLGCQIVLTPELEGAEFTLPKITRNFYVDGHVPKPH
inactive: alvocidib -0.016 | Tubastatin A 0.093 | [1] -0.001 | defactinib -0.017 | [2] -0.478 | encorafenib -0.33 | [3] -0.313 | alisertib 0.07 | [4] -0.021 | gefitinib -0.041 | lapatinib 0.047 | pictilisib -0.169 | crizotinib 0.057 | [5] -0.142 | duvelisib 0.188 | gandotinib 0.014 | tozasertib -0.15 | doramapimod 0.014 | bafetinib 0 | [6] 0.112

ELF2 (UniProt Q15723)
active: lapatinib 0.256
inactive: alvocidib 0.023 | Tubastatin A 0.016 | [1] 0.024 | defactinib -0.013 | [2] -0.062 | encorafenib 0.028 | [3] 0.038 | alisertib -0.101 | [4] -0.06 | gefitinib 0.047 | pictilisib 0.039 | crizotinib -0.085 | [5] 0.033 | duvelisib 0.072 | gandotinib -0.046 | tozasertib -0.033 | doramapimod -0.042 | bafetinib -0.119 | [6] -0.075

EEFSEC (UniProt P57772)
inactive: alvocidib -0.008 | Tubastatin A -0.157 | [1] 0.019 | defactinib 0.036 | [2] -0.017 | encorafenib 0.018 | [3] 0.098 | alisertib 0.019 | [4] 0 | gefitinib -0.012 | lapatinib -0.019 | pictilisib 0.008 | crizotinib -0.042 | [5] -0.043 | duvelisib 0.031 | gandotinib -0.023 | tozasertib 0.024 | doramapimod 0.022 | bafetinib -0.079 | [6] 0.041

FANCI (UniProt Q9NVI1)
UniProt Q9NVI1, sequence (Q9NVI1 whole entry, looked up): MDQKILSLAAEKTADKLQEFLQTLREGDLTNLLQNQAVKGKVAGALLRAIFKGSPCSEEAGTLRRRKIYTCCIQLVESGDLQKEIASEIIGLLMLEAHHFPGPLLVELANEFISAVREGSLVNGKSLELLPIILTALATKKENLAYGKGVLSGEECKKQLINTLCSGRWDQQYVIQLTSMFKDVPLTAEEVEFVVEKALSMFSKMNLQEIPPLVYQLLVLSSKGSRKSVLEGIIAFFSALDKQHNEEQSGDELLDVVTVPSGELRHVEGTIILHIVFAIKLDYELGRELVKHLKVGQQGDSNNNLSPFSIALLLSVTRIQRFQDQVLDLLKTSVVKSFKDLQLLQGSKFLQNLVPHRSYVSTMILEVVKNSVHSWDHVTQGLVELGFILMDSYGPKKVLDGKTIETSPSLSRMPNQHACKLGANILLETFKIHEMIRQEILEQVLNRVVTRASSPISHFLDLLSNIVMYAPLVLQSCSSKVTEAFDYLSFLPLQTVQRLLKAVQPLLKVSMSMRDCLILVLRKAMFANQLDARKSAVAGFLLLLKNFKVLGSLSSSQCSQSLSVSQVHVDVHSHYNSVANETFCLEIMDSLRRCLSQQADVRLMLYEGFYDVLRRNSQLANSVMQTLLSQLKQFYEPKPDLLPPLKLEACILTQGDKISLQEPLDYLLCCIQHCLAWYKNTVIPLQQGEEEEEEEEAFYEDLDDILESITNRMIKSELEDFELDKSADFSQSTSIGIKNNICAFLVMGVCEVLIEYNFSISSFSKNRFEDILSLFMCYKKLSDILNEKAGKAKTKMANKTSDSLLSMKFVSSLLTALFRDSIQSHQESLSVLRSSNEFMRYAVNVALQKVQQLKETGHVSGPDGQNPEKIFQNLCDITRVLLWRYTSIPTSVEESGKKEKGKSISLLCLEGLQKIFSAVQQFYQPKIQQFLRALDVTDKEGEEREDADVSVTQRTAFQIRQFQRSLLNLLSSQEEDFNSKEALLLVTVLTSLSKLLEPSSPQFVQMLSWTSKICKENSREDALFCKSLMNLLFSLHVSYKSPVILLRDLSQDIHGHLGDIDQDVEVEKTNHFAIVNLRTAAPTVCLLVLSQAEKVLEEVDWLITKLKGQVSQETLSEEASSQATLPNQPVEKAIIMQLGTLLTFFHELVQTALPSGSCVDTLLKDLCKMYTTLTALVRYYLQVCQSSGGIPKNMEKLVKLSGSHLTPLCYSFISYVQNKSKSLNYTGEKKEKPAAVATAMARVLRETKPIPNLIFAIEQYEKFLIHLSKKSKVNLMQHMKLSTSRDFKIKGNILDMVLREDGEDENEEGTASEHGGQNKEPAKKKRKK
inactive: alvocidib 0.063 | Tubastatin A -0.097 | [1] 0.014 | defactinib 0.01 | [2] -0.036 | encorafenib 0.002 | [3] 0.052 | alisertib 0 | [4] 0.01 | gefitinib -0.002 | lapatinib -0.015 | pictilisib -0.034 | crizotinib -0.09 | [5] 0.06 | duvelisib 0.001 | gandotinib -0.199 | tozasertib 0.002 | doramapimod -0.003 | bafetinib -0.032 | [6] -0.011

ECI2 (UniProt O75521)
UniProt O75521, sequence (O75521 whole entry, looked up): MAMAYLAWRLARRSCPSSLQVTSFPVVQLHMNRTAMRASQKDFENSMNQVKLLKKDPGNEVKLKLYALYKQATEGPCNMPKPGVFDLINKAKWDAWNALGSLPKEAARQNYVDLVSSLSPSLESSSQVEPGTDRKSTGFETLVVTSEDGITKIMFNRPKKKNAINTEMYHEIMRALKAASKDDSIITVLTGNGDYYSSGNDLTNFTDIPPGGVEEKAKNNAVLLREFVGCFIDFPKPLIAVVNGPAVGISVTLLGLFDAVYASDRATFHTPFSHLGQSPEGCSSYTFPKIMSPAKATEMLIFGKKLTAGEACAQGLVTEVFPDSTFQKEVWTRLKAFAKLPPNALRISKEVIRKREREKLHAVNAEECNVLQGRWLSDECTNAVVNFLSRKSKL
inactive: alvocidib -0.033 | Tubastatin A 0.054 | [1] -0.054 | defactinib -0.038 | [2] 0.03 | encorafenib -0.006 | [3] -0.067 | alisertib 0.004 | [4] -0.008 | gefitinib 0.011 | lapatinib -0.022 | pictilisib -0.017 | crizotinib 0.032 | [5] -0.002 | duvelisib 0.004 | gandotinib -0.009 | tozasertib 0.03 | doramapimod 0.007 | bafetinib -0.002 | [6] 0.042

FYB1 isoform 3 (UniProt O15117)
UniProt O15117, sequence (O15117 whole entry, looked up): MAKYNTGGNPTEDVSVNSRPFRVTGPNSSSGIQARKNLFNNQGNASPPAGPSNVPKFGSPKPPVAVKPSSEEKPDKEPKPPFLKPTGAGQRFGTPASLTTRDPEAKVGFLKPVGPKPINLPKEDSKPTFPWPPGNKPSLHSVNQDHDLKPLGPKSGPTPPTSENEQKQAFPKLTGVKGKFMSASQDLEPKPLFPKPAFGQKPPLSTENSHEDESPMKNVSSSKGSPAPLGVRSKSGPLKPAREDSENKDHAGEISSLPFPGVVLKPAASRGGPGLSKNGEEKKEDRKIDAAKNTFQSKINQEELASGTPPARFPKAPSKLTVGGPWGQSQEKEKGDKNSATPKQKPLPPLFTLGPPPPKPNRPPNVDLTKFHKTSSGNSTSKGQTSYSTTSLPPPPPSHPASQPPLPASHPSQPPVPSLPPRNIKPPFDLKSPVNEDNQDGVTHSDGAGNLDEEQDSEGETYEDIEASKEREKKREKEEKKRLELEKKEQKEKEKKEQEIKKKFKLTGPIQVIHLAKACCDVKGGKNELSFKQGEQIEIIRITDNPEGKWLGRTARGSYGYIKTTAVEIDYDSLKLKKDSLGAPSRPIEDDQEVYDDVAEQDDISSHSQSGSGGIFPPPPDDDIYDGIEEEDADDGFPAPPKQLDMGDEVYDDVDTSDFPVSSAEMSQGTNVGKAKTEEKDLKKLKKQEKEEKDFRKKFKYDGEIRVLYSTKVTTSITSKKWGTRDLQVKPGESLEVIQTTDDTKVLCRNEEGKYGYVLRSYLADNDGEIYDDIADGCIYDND
inactive: alvocidib -0.012 | Tubastatin A -0.001 | [1] 0.013 | defactinib 0.033 | [2] 0.065 | encorafenib -0.005 | [3] -0.035 | alisertib -0.012 | [4] -0.014 | gefitinib -0.029 | lapatinib 0.045 | pictilisib -0.008 | crizotinib -0.082 | [5] 0.147 | duvelisib 0.01 | gandotinib -0.051 | tozasertib 0.052 | doramapimod -0.007 | bafetinib -0.062 | [6] -0.058

FKBP1A (UniProt P62942)
UniProt P62942, sequence (P62942 whole entry, looked up): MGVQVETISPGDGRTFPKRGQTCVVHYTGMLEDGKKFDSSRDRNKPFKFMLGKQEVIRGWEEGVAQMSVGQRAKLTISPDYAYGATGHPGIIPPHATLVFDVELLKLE
inactive: alvocidib -0.296 | Tubastatin A 0.047 | [1] 0.06 | defactinib 0.144 | [2] 0.034 | encorafenib 0.005 | [3] -0.061 | alisertib 0.105 | [4] -0.076 | gefitinib -0.003 | lapatinib -0.011 | pictilisib -0.031 | crizotinib 0.005 | duvelisib 0.074 | gandotinib 0.266 | tozasertib -0.037 | doramapimod -0.04 | bafetinib -0.111 | [6] 0.15
active: [5] -0.814

FAM120B (UniProt Q96EK7)
inactive: alvocidib -0.005 | Tubastatin A -0.063 | [1] 0.016 | defactinib 0.073 | [2] -0.02 | encorafenib 0.029 | [3] 0.034 | alisertib -0.007 | [4] -0.001 | gefitinib 0.021 | lapatinib 0.041 | pictilisib -0.012 | crizotinib -0.021 | [5] -0.018 | duvelisib -0.021 | gandotinib -0.051 | tozasertib -0.064 | doramapimod 0.021 | bafetinib -0.045 | [6] 0.045

EPRS (UniProt P07814)
inactive: alvocidib 0.012 | Tubastatin A -0.11 | [1] 0.002 | defactinib 0.003 | [2] -0.015 | encorafenib -0.004 | [3] 0.107 | alisertib 0.015 | [4] -0.01 | gefitinib -0.032 | lapatinib -0.005 | pictilisib 0.006 | crizotinib -0.042 | [5] 0.015 | duvelisib 0.031 | gandotinib -0.069 | tozasertib 0.012 | doramapimod 0.02 | bafetinib 0.003 | [6] 0.019

EXOC1 (UniProt Q9NV70)
UniProt Q9NV70, sequence (Q9NV70 whole entry, looked up): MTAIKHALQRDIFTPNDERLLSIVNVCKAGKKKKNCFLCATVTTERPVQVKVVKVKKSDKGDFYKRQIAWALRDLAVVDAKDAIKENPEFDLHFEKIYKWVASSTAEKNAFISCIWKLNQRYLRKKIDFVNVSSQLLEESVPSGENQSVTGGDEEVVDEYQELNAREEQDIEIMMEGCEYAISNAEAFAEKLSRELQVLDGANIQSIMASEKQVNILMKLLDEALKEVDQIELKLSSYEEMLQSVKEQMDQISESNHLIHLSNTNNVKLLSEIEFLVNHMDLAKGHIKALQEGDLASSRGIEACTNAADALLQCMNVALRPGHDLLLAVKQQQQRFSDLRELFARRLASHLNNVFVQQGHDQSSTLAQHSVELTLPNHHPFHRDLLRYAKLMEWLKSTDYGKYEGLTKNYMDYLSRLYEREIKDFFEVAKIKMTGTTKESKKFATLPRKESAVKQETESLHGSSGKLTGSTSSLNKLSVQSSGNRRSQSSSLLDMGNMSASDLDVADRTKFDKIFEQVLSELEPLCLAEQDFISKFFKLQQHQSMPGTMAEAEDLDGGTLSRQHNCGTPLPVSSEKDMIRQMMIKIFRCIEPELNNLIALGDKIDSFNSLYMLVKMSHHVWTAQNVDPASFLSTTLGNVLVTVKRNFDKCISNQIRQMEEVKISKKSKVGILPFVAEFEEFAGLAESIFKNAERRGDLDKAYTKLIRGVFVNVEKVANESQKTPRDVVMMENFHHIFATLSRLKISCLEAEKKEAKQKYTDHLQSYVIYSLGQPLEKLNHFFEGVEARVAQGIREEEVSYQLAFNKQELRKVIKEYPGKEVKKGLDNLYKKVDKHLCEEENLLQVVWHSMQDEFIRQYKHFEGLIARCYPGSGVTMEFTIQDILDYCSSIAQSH
inactive: alvocidib 0.01 | Tubastatin A -0.139 | [1] 0.006 | defactinib 0.022 | [2] -0.086 | encorafenib 0.014 | [3] 0.012 | alisertib 0.007 | [4] -0.015 | gefitinib 0.015 | lapatinib -0.013 | pictilisib 0.029 | crizotinib -0.041 | [5] 0.04 | duvelisib 0.016 | gandotinib -0.186 | tozasertib -0.004 | doramapimod 0.023 | bafetinib -0.04 | [6] 0.024
